{
  "source": "PubChem BioAssay AID720650",
  "about": "(Broad Institute, 2013)",
  "note": "Calls of active or inactive are those of the source. The rule behind the calls is not given here.",
  "data": [
    {"test": "C difficile toxins, biochemical counterscreen, UDPG substrate absence, confirmatory dose response (AID 720650)", "settings": "series mostly up to 19.5 µM; activity change, negative = inhibition: at the top concentration", "values": [
      {"smiles": "CCC(=O)Nc1ccc2c(c1)OC[C@@H](C)N(C(=O)NC(C)C)C[C@@H](C)[C@@H](OC)CN(C)C2=O", "activity change, negative = inhibition": "0.233% (inactive)"},
      {"smiles": "C/C(=N\\NC(=O)CSc1nc2ccccc2c(=O)n1-c1ccccc1C)c1cccs1", "activity change, negative = inhibition": "-1.74% (inactive)"},
      {"smiles": "CCOC(=O)[C@H]1[C@H]2COc3ccc(OC)cc3[C@@H]2N2C(=O)CN(Cc3ccc(Cl)cc3)C(=O)[C@@]12C", "activity change, negative = inhibition": "-8.66% (inactive)"},
      {"smiles": "O=C(Nc1ccc(N2CCOCC2)c(Cl)c1)c1ccc2c(c1)OCCO2", "activity change, negative = inhibition": "-12.3% (inactive)"},
      {"smiles": "COCCCNC(=O)C1CCN(S(=O)(=O)c2c(C)noc2/C=C\\c2ccc(OC)cc2)CC1", "AC50": "inactive"},
      {"smiles": "CCOc1ccccc1/C=C/c1onc(C)c1S(=O)(=O)N1CCC(C(=O)N2CCCCCC2)CC1", "activity change, negative = inhibition": "-16.1% (inactive)"},
      {"smiles": "CCc1cc(-c2n[nH]c(C)c2-c2nc(C)cs2)c(O)cc1OC", "AC50": "> 39 µM (inactive)"},
      {"smiles": "O=C(Nc1ccc(N2CCOCC2)c(Cl)c1)c1ccc(Cl)cc1", "AC50": "12.3 µM (active)"},
      {"smiles": "Cc1ccc(NCCN(C)C)c2c(=O)c3cc(O)ccc3sc12", "AC50": "5.2 µM (active)"},
      {"smiles": "COc1cc(-c2noc(C)c2C#CC2(O)CCCCC2)cc(OC)c1OC", "activity change, negative = inhibition": "-10.8% (inactive)"},
      {"smiles": "O=C(Nc1ccccc1F)N(Cc1ccc(F)cc1)Cc1nc2ccccc2c(=O)[nH]1", "activity change, negative = inhibition": "-7.11% (inactive)"},
      {"smiles": "Cn1c(SCC(=O)c2cc3ccccc3o2)nnc1-c1ccccc1", "activity change, negative = inhibition": "-12.4% (inactive)"},
      {"smiles": "CNC(=S)N/N=C/c1c(C(=O)OC)cnn1-c1ccc(F)cc1F", "activity change, negative = inhibition": "-6.87% (inactive)"},
      {"smiles": "O=c1[nH]nc(-c2ccc(F)cc2)cc1Cc1ccccc1", "activity change, negative = inhibition": "0.756% (inactive)"},
      {"smiles": "O=C(Nc1cc(S(=O)(=O)N2CCOCC2)ccc1N1CCOCC1)c1ccccc1Cl", "AC50": "> 39 µM (inactive)"},
      {"smiles": "COc1cc2c(cc1N)-c1ccc(N)cc1C2=O", "AC50": "1.18 µM (active)"},
      {"smiles": "Cc1ccc(/C=C/c2onc(C)c2S(=O)(=O)N2CCC(C(=O)N3CCN(C)CC3)CC2)cc1", "activity change, negative = inhibition": "-9.58% (inactive)"},
      {"smiles": "Cc1ccc(/C=C/c2onc(C)c2S(=O)(=O)N2CCC(C(=O)N3CCCCC3)CC2)cc1", "activity change, negative = inhibition": "-13.5% (inactive)"},
      {"smiles": "Cc1cc(SCC(=O)N/N=C/c2ccco2)nc2ccccc12", "AC50": "> 39 µM (inactive)"},
      {"smiles": "CCOc1ccccc1-n1c(C)nc2cc(C(=O)O)ccc21", "activity change, negative = inhibition": "7.93% (inactive)"},
      {"smiles": "Oc1ccc(/C=N/N2CCN(Cc3ccccc3)CC2)cc1", "AC50": "> 39 µM (inactive)"},
      {"smiles": "Cc1ccc(-c2nc3ccc([N+](=O)[O-])cc3[nH]2)cc1", "AC50": "7.38 µM (active)"},
      {"smiles": "Fc1cccc(NC(=S)NNc2c3ccccc3nc3ccccc23)c1", "activity change, negative = inhibition": "-12.2% (inactive)"},
      {"smiles": "O=C(CSc1cccc2cccnc12)N/N=C/c1ccc(O)cc1", "AC50": "11.1 µM (active)"},
      {"smiles": "Cc1ccc2sc(NNC(=O)C3COc4ccccc4O3)nc2c1C", "note": "(stereo not drawn)", "AC50": "0.238 µM (active)"},
      {"smiles": "Cc1ccc(C2=NS(=O)(=O)N(C)C(C(=O)NCc3ccccc3)=C2)cc1", "activity change, negative = inhibition": "-8.53% (inactive)"},
      {"smiles": "CC(C)NC(=O)N1CC[C@@H]2[C@H]1c1cc(-c3ccc(F)cc3)ccc1N(C)[C@H]2CO", "AC50": "6.96 µM (active)"},
      {"smiles": "Cc1cc(O)ccc1N=Cc1c(C(F)(F)F)[nH][nH]c1=O", "AC50": "10.9 µM (active)"},
      {"smiles": "O=C(Nc1ccncc1)c1ccc(-c2ccccc2)cc1", "activity change, negative = inhibition": "-15.9% (inactive)"},
      {"smiles": "CC(=O)Nc1ccc(S(=O)(=O)N2CCCC(C(=O)O)C2)cc1", "note": "(stereo not drawn)", "activity change, negative = inhibition": "-9.46% (inactive)"},
      {"smiles": "CCN1CC(CNCc2cn(-c3ccc(OC)cc3)nc2-c2ccccc2Cl)CC1=O", "note": "(stereo not drawn)", "activity change, negative = inhibition": "-3.53% (inactive)"},
      {"smiles": "Cc1ccc(C(=O)NC(=O)OCCn2c(C)cnc2[N+](=O)[O-])cc1", "activity change, negative = inhibition": "0.194% (inactive)"},
      {"smiles": "CCOc1ccccc1/C=C/c1onc(C)c1S(=O)(=O)N1CCC(C(=O)NC(C)(C)C)CC1", "activity change, negative = inhibition": "-3.36% (inactive)"},
      {"smiles": "Nc1cc(=O)[nH]c(SCC(=O)Nc2ccccc2Sc2ccc(Cl)cc2)n1", "activity change, negative = inhibition": "-18% (inactive)"},
      {"smiles": "O=C(C[C@H]1CC[C@@H]2[C@H](COC[C@@H](O)CN2C(=O)Nc2ccc(Cl)c(Cl)c2)O1)NCc1ccncc1", "activity change, negative = inhibition": "-7.89% (inactive)"},
      {"smiles": "Cn1ncc(Cl)c1C(=O)N/N=C/c1cccc(OC2CSC2)c1", "AC50": "> 39 µM (inactive)"},
      {"smiles": "NC(=O)c1ccc(NC(=O)CSc2nnc(C3CC3)n2C2CC2)cc1", "activity change, negative = inhibition": "1.2% (inactive)"},
      {"smiles": "CC1=NCCc2c1[nH]c1cc(O)ccc21", "AC50": "21.9 µM (active)"}
    ]}
  ]
}
